This is an account of results in ChEMBL document CHEMBL1157539, “Thousands of chemical starting points for antimalarial lead identification” (Nature, 2010).

This assay deals with HepG2. As to the kind of experiment: GSK_TCMDC: Percent inhibition of human HepG2 cell line. Test compounds present at 10uM. In kind it is functional.
The term Inhibition denotes how much of the control response was suppressed. The low end stands for a response near the control, the high end for a response far below the control. Regarding `CCOC(=O)c1c(NC(=O)c2ccccc2)sc2c(O)c(CN(CC)CC)ccc12.Cl`, the Inhibition is on record as 9%.

In the case of `Cc1ccc2c(NC(=O)Nc3ccc(N(C)C)cc3)cc(C)nc2c1`, the Inhibition came to 0%.

`COc1ccc(NC(=O)N2CCCN(CCCCCNC(=O)/C=C/c3ccc(Cl)cc3)CC2)cc1Cl` yielded an Inhibition of 15%.

Compound `CC(C)Cc1cnc2nc(N)nc(N)c2c1.Cl` had an Inhibition of 66%.

In turn, `CC(Cc1ccc(CNC(=O)NCc2ccc(CC(C)NCCc3cccc(Cl)c3)cc2)cc1)NCCc1cccc(Cl)c1` (stereo not given) gave an Inhibition of 100%.

`CCOc1cc(CC)ccc1C1CCN(CCN2CCC(NC(=O)c3ccc(-c4ccc(C#N)cc4)cc3)CC2)CC1` registered an Inhibition of 32%.

`NC(=O)C1CCN(Cc2cccc(-c3cccc(-c4nc5cc(C(F)(F)F)ccc5[nH]4)c3)c2)CC1.O=C(O)C(F)(F)F` came in with an Inhibition of 16%.

The compound `CCCN(CC1CC1)c1ncc(-c2cccc(CNCc3ccccc3O)c2)cn1` registered an Inhibition of 15%.

In turn, `O=C(NCC1CC1)C1CCN(C(c2ccc(Cl)cc2)c2ccc(Cl)cc2)CC1` came in with an Inhibition of 3%.

`CCOc1cccc(C(=O)Nc2cccc(CN3CCCN(Cc4ccc(O)cc4)CC3)c2)c1.O=C(O)C(F)(F)F` gave an Inhibition of 23%.

For `COCCn1c(Sc2ncnc3sccc23)nc2ccccc21`, the Inhibition is on record as 0%.

The compound `CC(C)CSc1cc(C(=O)Nc2cc(Cl)ccc2O)ccn1` yielded an Inhibition of 36%.

In the case of `O=C(c1cncc(-c2ccccc2)c1)N(Cc1cncn1Cc1ccccc1F)CC1CC1`, the Inhibition turned out to be 0%.

`Cc1noc(C)c1-c1ccc2c(Nc3ccccc3C(C)(C)C)c(C(=O)NCc3ccc(OC(C)C)cc3)cnc2c1.Cl` registered an Inhibition of 0%.

`CS(=O)(=O)NCCCNCc1cccc(-c2cccc(-c3nc4cc(C(F)(F)F)ccc4[nH]3)c2)c1.O=C(O)C(F)(F)F`: the Inhibition worked out at 17%.

`CCc1cn(C)c2c(N3CCCC3=O)cc(C(=O)N[C@@H](Cc3ccccc3)[C@H](O)CNC3CCCCC3)cc12`: the Inhibition was determined as 8%.

In the case of `CCc1cn2c3c(cc(C(=O)N[C@@H](Cc4ccccc4)[C@H](O)CNC4CCOCC4)cc13)N(CC(F)(F)F)S(=O)(=O)CC2.O=CO`, the Inhibition turned out to be 4%.

`COc1ccccc1CCNC(=O)c1cc(Br)cc(N2CCN(c3ccncc3)CC2)c1.O=C(O)C(F)(F)F` returned an Inhibition of 38%.

`COc1cc(NCC2(CNCc3cn(Cc4ccccc4)c4ccccc34)CCCCC2)nc2ccccc12.Cl` displayed an Inhibition of 65%.

For the compound `Br.CC1(C)NC(N)=NC(=N)N1OCCCOc1cccc2ccccc12`, the Inhibition was found to be 67%.

For `CN(CCN(C)CC(O)c1ccc(Cl)c(Cl)c1)CC(O)c1ccc(Cl)c(Cl)c1.Cl` (stereo not given), the Inhibition was 22%.

Take `c1ccc(CN2CCC(Nc3ccc(-c4c[nH]nc4-c4ccccn4)nc3)CC2)cc1`: the Inhibition was determined as 1%.

For the compound `CCCCCCCc1ccc(-c2c(C)[nH]c(C)c(Cl)c2=O)cn1`, the Inhibition is 0%.

For the compound `Cc1cc2nc(-c3ccc(C(=O)NCCCc4ccccc4)cc3)[nH]c2cc1C`, the Inhibition is recorded as 7%.

Consider `COc1ccc(Nc2nc(NCc3cccnc3)cc(-c3ccc(OC)cc3)n2)cc1`, for which the Inhibition worked out at 0%.

`COc1ccc(NC(=O)/C=C/c2ccccc2Cl)cc1OCCN1CCN(c2ccncc2)CC1` returned an Inhibition of 7%.

`O=C(O)c1cc(OCC(O)COc2ccc(O)c(C(=O)O)c2)ccc1O` came in with an Inhibition of 9%.

As for `CCCCCCc1cnc2nc(N)nc(N)c2c1C`, the Inhibition amounted to 67%.

For the compound `NC1CCCN(Cc2cccc(-c3ccc(-c4nc5ccccc5[nH]4)s3)c2)C1.O=C(O)C(F)(F)F` (stereo not given), the Inhibition came out at 21%.

In turn, `O=C(Nc1cccc(-c2csc(-c3nc4ccccc4[nH]3)c2)c1)c1cccnc1` registered an Inhibition of 18%.

`CCCc1cc(Cc2cnc(N)nc2N)cc(CC)c1OC.Cl` returned an Inhibition of 4%.

For the compound `Clc1ccc(-c2cnc3ccc(NCc4ccncc4)nn23)cc1`, the Inhibition worked out at 25%.

With `O=C(/C=C/c1ccc(Cl)c(Cl)c1)NC1CCC(CN2CCC(c3coc4ccccc34)CC2)CC1` (stereo not given), the Inhibition was 40%.

`N=C(Nc1nc(-c2ccccn2)cc2ccccc12)c1cccc(Cl)c1` returned an Inhibition of 54%.

The compound `O=C(Nc1ccc(Cl)cc1)Nc1ccc(-c2ccc(-c3nc4ccccc4[nH]3)cc2)cc1` had an Inhibition of 47%.

Consider `CCN1CCC(N(Cc2ccc(-c3ccc(C(F)(F)F)cc3)cc2)C(=O)Cn2c(CCc3cccc(F)c3F)cc(=O)c3ccc(OCc4ccccc4)cc32)CC1.O=C(O)C(O)C(O)C(=O)O`, for which the Inhibition worked out at 60%.

Take `O=C(NCc1ccc(F)cc1)Nc1ccc(-c2cccc(-c3nc4cc(F)ccc4[nH]3)c2)cc1`: the Inhibition is 31%.

Consider `Cc1ccc(Cc2c[nH]c(NCCSCc3ccc(CN4CCOCC4)o3)nc2=O)cn1`, for which the Inhibition was determined as 2%.

Consider `COc1ccc(-n2cc(CNCCCn3ccnc3)c(-c3cccc(F)c3)n2)cc1`, for which the Inhibition is 21%.

In turn, `CC1CCC2(CC1)N=C(N)N=C(N)N2OCc1cc2ccccc2c2ccccc12` (stereo not given) came in with an Inhibition of 27%.
